Measured values taken from PubChem BioAssay (NCI).
This is part of a sample that, as a whole, favours compounds with a hit. Of some 83,000 tested, about 20% had one in any assay.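 Plates (96-well) were seeded with cells, treated with compound at one concentration, and incubated for 48 hours before percent growth was determined.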 Calls of active or inactive are those of the source. How the source made its calls: active means growth percent below 10; inactive means the rest.

Key:
Assay in all cases: NCI-60 one-dose screen, 48 h (100 = growth as untreated, 0 = no growth, -100 = all killed)
Conditions in all cases: 10 µM unless noted
SK-MEL-2 melanoma = tested on: SK-MEL-2 melanoma
EKVX NSCLC = tested on: EKVX NSCLC
SN12C renal = tested on: SN12C renal
UO-31 renal = tested on: UO-31 renal
TK-10 renal = tested on: TK-10 renal
ACHN renal = tested on: ACHN renal
CAKI-1 renal = tested on: CAKI-1 renal
A498 renal = tested on: A498 renal
CCRF-CEM leukemia = tested on: CCRF-CEM leukemia
MOLT-4 leukemia = tested on: MOLT-4 leukemia
RPMI-8226 leukemia = tested on: RPMI-8226 leukemia
OVCAR-8 ovarian = tested on: OVCAR-8 ovarian
OVCAR-5 ovarian = tested on: OVCAR-5 ovarian
OVCAR-4 ovarian = tested on: OVCAR-4 ovarian
SK-OV-3 ovarian = tested on: SK-OV-3 ovarian
IGROV1 ovarian = tested on: IGROV1 ovarian
OVCAR-3 ovarian = tested on: OVCAR-3 ovarian
HS 578T breast = tested on: HS 578T breast
NCI/ADR-RES ovarian = tested on: NCI/ADR-RES ovarian

Measured: growth

CN1CCN(Cc2ccc(NC(=O)c3cncc(C#Cc4cnccc4C#N)c3)cc2C(F)(F)F)CC1
inactive: SK-MEL-2 melanoma 52% | EKVX NSCLC 66.4% | SN12C renal 60.5% | UO-31 renal 43.5% | TK-10 renal 108% | ACHN renal 66.8% | CAKI-1 renal 54.8% | A498 renal 84.9% | CCRF-CEM leukemia 59% | MOLT-4 leukemia 66.1% | RPMI-8226 leukemia 34.1% | OVCAR-8 ovarian 74.2% | OVCAR-5 ovarian 60.5% | OVCAR-4 ovarian 35.9% | SK-OV-3 ovarian 101% | IGROV1 ovarian 67.2% | OVCAR-3 ovarian 86.3% | HS 578T breast 24% | NCI/ADR-RES ovarian 74%

S=c1nc(-c2ccccc2)oc(=NC2CCCCC2)n1C1CCCCC1
active: CCRF-CEM leukemia -6.7% | MOLT-4 leukemia 0.447% | RPMI-8226 leukemia -8.22% | IGROV1 ovarian -25.9%
inactive: SK-MEL-2 melanoma 37.9% | EKVX NSCLC 24.4% | SN12C renal 67.9% | UO-31 renal 46.5% | TK-10 renal 32.8% | ACHN renal 15.4% | CAKI-1 renal 75.4% | A498 renal 86.8% | OVCAR-8 ovarian 32.2% | OVCAR-5 ovarian 86.2% | OVCAR-4 ovarian 33.9% | SK-OV-3 ovarian 87.7% | OVCAR-3 ovarian 11.8% | HS 578T breast 43.1% | NCI/ADR-RES ovarian 32.5%

Cc1ccc(-c2nn(C)c(=O)c3noc(-c4ccc(C)cc4)c23)cc1
inactive: EKVX NSCLC 56.5% | SN12C renal 44.1% | UO-31 renal 41.7% | TK-10 renal 47.4% | ACHN renal 43.5% | CAKI-1 renal 37.7% | A498 renal 25.6% | CCRF-CEM leukemia 18.9% | MOLT-4 leukemia 55.8% | RPMI-8226 leukemia 20.4% | OVCAR-8 ovarian 43.8% | OVCAR-5 ovarian 57.4% | OVCAR-4 ovarian 61.4% | SK-OV-3 ovarian 26.7% | IGROV1 ovarian 48.2% | HS 578T breast 28% | NCI/ADR-RES ovarian 30.4%
active: SK-MEL-2 melanoma 9.26% | OVCAR-3 ovarian 8.74%

O=CN(SSN(C=O)C1CCCCC1)C1CCCCC1
inactive: SK-MEL-2 melanoma 111% | EKVX NSCLC 95.3% | SN12C renal 99.7% | UO-31 renal 60.6% | TK-10 renal 106% | ACHN renal 105% | CAKI-1 renal 101% | A498 renal 116% | CCRF-CEM leukemia 111% | MOLT-4 leukemia 65.2% | RPMI-8226 leukemia 120% | OVCAR-8 ovarian 104% | OVCAR-5 ovarian 113% | OVCAR-4 ovarian 101% | SK-OV-3 ovarian 113% | IGROV1 ovarian 100% | OVCAR-3 ovarian 107% | HS 578T breast 112% | NCI/ADR-RES ovarian 116%

CCc1nnc(NC(=O)c2nnn(-c3ccccc3)c2-c2ccco2)s1
inactive: SK-MEL-2 melanoma 108% | EKVX NSCLC 84.7% | SN12C renal 96.4% | UO-31 renal 87.4% | TK-10 renal 115% | ACHN renal 94.5% | CAKI-1 renal 92.1% | A498 renal 42.7% | CCRF-CEM leukemia 77.8% | MOLT-4 leukemia 93.7% | RPMI-8226 leukemia 91% | OVCAR-8 ovarian 103% | OVCAR-5 ovarian 101% | OVCAR-4 ovarian 80.3% | SK-OV-3 ovarian 82.3% | IGROV1 ovarian 103% | OVCAR-3 ovarian 103% | HS 578T breast 92.5% | NCI/ADR-RES ovarian 100%

COc1cc(C)c(Cc2cnc(N)nc2N)cc1OC
inactive: SK-MEL-2 melanoma 87% | EKVX NSCLC 100% | SN12C renal 105% | UO-31 renal 88.4% | TK-10 renal 116% | ACHN renal 96.6% | CAKI-1 renal 97.8% | A498 renal 107% | CCRF-CEM leukemia 108% | MOLT-4 leukemia 62.6% | RPMI-8226 leukemia 82.1% | OVCAR-8 ovarian 105% | OVCAR-5 ovarian 99.6% | OVCAR-4 ovarian 99.5% | SK-OV-3 ovarian 105% | IGROV1 ovarian 95.1% | OVCAR-3 ovarian 114% | HS 578T breast 103% | NCI/ADR-RES ovarian 104%

Nc1nc(Cl)cc(=O)n1Cc1ccccc1
inactive: SK-MEL-2 melanoma 105% | EKVX NSCLC 94.1% | SN12C renal 90.9% | UO-31 renal 82.9% | TK-10 renal 92.7% | ACHN renal 107% | CAKI-1 renal 85.3% | A498 renal 99.4% | CCRF-CEM leukemia 98.7% | MOLT-4 leukemia 86.8% | RPMI-8226 leukemia 100% | OVCAR-8 ovarian 92.1% | OVCAR-5 ovarian 91% | OVCAR-4 ovarian 97.1% | SK-OV-3 ovarian 103% | IGROV1 ovarian 115% | OVCAR-3 ovarian 103% | HS 578T breast 135% | NCI/ADR-RES ovarian 91.9%

CNc1nc2c(s1)C(c1cc(F)ccc1F)CC(=O)N2 (centres undefined)
inactive: SK-MEL-2 melanoma 61.3% | EKVX NSCLC 97.8% | SN12C renal 71% | UO-31 renal 63.9% | TK-10 renal 17% | ACHN renal 87.8% | CAKI-1 renal 51.5% | A498 renal 34.4% | CCRF-CEM leukemia 40% | MOLT-4 leukemia 37.3% | RPMI-8226 leukemia 87.3% | OVCAR-8 ovarian 91.3% | OVCAR-5 ovarian 89.7% | OVCAR-4 ovarian 83.2% | SK-OV-3 ovarian 71.9% | IGROV1 ovarian 73.7% | OVCAR-3 ovarian 55.6% | HS 578T breast 70% | NCI/ADR-RES ovarian 71.7%

C#Cc1cccc(NC(=O)Nc2ccccc2NC(=O)CCl)c1
inactive: EKVX NSCLC 71.9% [8.25 µM] | CCRF-CEM leukemia 22.2% [8.25 µM] | MOLT-4 leukemia 24.5% [8.25 µM] | RPMI-8226 leukemia 10.7% [8.25 µM] | SK-OV-3 ovarian 85.3% [8.25 µM]
active: SK-MEL-2 melanoma -56% [8.25 µM] | SN12C renal -68.6% [8.25 µM] | UO-31 renal -97.7% [8.25 µM] | TK-10 renal -27.8% [8.25 µM] | ACHN renal -84.1% [8.25 µM] | CAKI-1 renal -85.2% [8.25 µM] | A498 renal -93.4% [8.25 µM] | OVCAR-8 ovarian -13.6% [8.25 µM] | OVCAR-5 ovarian -26% [8.25 µM] | OVCAR-4 ovarian -33.4% [8.25 µM] | IGROV1 ovarian -54.4% [8.25 µM] | OVCAR-3 ovarian -74.8% [8.25 µM] | HS 578T breast -1.15% [8.25 µM] | NCI/ADR-RES ovarian -2.56% [8.25 µM]

COc1ccc(C(=O)/C=C/c2sc(Cl)nc2Cl)cc1
active: ACHN renal -44.5% | RPMI-8226 leukemia -25.4% | OVCAR-3 ovarian -3.81% | NCI/ADR-RES ovarian 1.37%
inactive: SK-MEL-2 melanoma 39.8% | EKVX NSCLC 65.2% | SN12C renal 18% | UO-31 renal 51.9% | TK-10 renal 104% | CAKI-1 renal 27.4% | A498 renal 93.2% | CCRF-CEM leukemia 12.3% | MOLT-4 leukemia 11.6% | OVCAR-8 ovarian 22.9% | OVCAR-5 ovarian 47.1% | OVCAR-4 ovarian 42.2% | SK-OV-3 ovarian 39% | IGROV1 ovarian 11.1% | HS 578T breast 58.5%

Fc1cc(-c2nnc3n2NC(=Nc2ccc(Cl)cc2)CS3)c(Cl)cc1Cl
inactive: SK-MEL-2 melanoma 88.3% | EKVX NSCLC 95.2% | SN12C renal 108% | UO-31 renal 65.6% | TK-10 renal 91.6% | ACHN renal 95.2% | CAKI-1 renal 94.2% | A498 renal 77.8% | CCRF-CEM leukemia 214% | MOLT-4 leukemia 87% | RPMI-8226 leukemia 66.9% | OVCAR-8 ovarian 94.9% | OVCAR-5 ovarian 80.3% | OVCAR-4 ovarian 89.9% | SK-OV-3 ovarian 89.8% | IGROV1 ovarian 57.2% | OVCAR-3 ovarian 91.6% | HS 578T breast 89.3% | NCI/ADR-RES ovarian 88.3%

S=C(c1cccs1)N1CCN(c2cccc(Cl)c2)CC1
inactive: SK-MEL-2 melanoma 99% | EKVX NSCLC 115% | SN12C renal 101% | UO-31 renal 88.8% | TK-10 renal 101% | ACHN renal 100% | CAKI-1 renal 92.4% | A498 renal 96.7% | CCRF-CEM leukemia 87.9% | MOLT-4 leukemia 92.5% | RPMI-8226 leukemia 86.3% | OVCAR-8 ovarian 104% | OVCAR-5 ovarian 97.2% | OVCAR-4 ovarian 101% | SK-OV-3 ovarian 107% | IGROV1 ovarian 89.9% | OVCAR-3 ovarian 106% | HS 578T breast 120% | NCI/ADR-RES ovarian 104%

Cc1ncc(C(=O)Nc2ccc(CN3CCN(C)CC3)c(C(F)(F)F)c2)cc1C#Cc1ccc(N)nc1
inactive: CCRF-CEM leukemia 18.6% | MOLT-4 leukemia 25.9% | OVCAR-8 ovarian 19.8% | OVCAR-5 ovarian 10.4% | OVCAR-4 ovarian 12% | SK-OV-3 ovarian 16.7% | OVCAR-3 ovarian 18.6%
active: SK-MEL-2 melanoma -55% | EKVX NSCLC 9.23% | SN12C renal 2.89% | UO-31 renal -27% | TK-10 renal -28.2% | ACHN renal -20% | CAKI-1 renal -71.1% | A498 renal -64.1% | RPMI-8226 leukemia 1.1% | IGROV1 ovarian -25% | HS 578T breast -20% | NCI/ADR-RES ovarian 9.79%

CCCCC1CCCC12NC(=O)NC2=O (centres undefined)
inactive: SK-MEL-2 melanoma 100% | EKVX NSCLC 107% | SN12C renal 96% | UO-31 renal 85.1% | TK-10 renal 92.7% | ACHN renal 99.4% | CAKI-1 renal 107% | A498 renal 98.3% | CCRF-CEM leukemia 101% | MOLT-4 leukemia 122% | RPMI-8226 leukemia 101% | OVCAR-8 ovarian 113% | OVCAR-5 ovarian 88.2% | OVCAR-4 ovarian 106% | SK-OV-3 ovarian 110% | IGROV1 ovarian 88.8% | OVCAR-3 ovarian 92.8% | HS 578T breast 112% | NCI/ADR-RES ovarian 92.9%

Clc1ccc(C(/C=C/c2sc(Cl)nc2Cl)=N/Nc2cc(Cl)cc(Cl)c2)cc1
inactive: SK-MEL-2 melanoma 106% | EKVX NSCLC 103% | SN12C renal 100% | UO-31 renal 83% | TK-10 renal 119% | ACHN renal 102% | CAKI-1 renal 98.2% | A498 renal 101% | CCRF-CEM leukemia 94.5% | MOLT-4 leukemia 96.6% | RPMI-8226 leukemia 98.1% | OVCAR-8 ovarian 104% | OVCAR-5 ovarian 104% | OVCAR-4 ovarian 100% | SK-OV-3 ovarian 98.9% | IGROV1 ovarian 89.7% | OVCAR-3 ovarian 103% | HS 578T breast 98.3% | NCI/ADR-RES ovarian 104%

O=C1CSC(c2c(Cl)cccc2Cl)N1c1nc(Cl)cc(=O)[nH]1 (centres undefined)
inactive: SK-MEL-2 melanoma 78.3% | EKVX NSCLC 119% | SN12C renal 108% | UO-31 renal 79.8% | TK-10 renal 161% | ACHN renal 111% | CAKI-1 renal 117% | A498 renal 121% | CCRF-CEM leukemia 67.3% | MOLT-4 leukemia 171% | RPMI-8226 leukemia 58.7% | OVCAR-8 ovarian 107% | OVCAR-5 ovarian 94.4% | OVCAR-4 ovarian 130% | SK-OV-3 ovarian 109% | IGROV1 ovarian 71.9% | OVCAR-3 ovarian 107% | HS 578T breast 109% | NCI/ADR-RES ovarian 95%
